Most compounds without a hit are left out; they make up all but 19% or so of the library.
DT40 TDP1 no CPT = qHTS for Inhibitors of human tyrosyl-DNA phosphodiesterase 1 (TDP1): qHTS in cells in absence of CPT. DT40 Tdp1-/- hTDP1 cells, no CPT, ATP luminescence, 48 h. AID 686978, 2013. 15% of 420,000 active. Potency, µM (highest dose often 46.2 µM), actives largely listed as inhibitors; note: nearly all actives have a fitted effect of over 55% in size
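Luminescent ATP content (CellTiter-Glo) served as the growth readout. Knockout chicken DT40 cells expressing human TDP1 were exposed to compounds without camptothecin for a minimum 48 hr at 37 °C.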
IL-1B inflam inh = inflammasome signaling inhibition, IL-1 beta readout | 4.7% of 360,000 active | THP-1 LPS/ATP IL-1B secretion, AlphaLISA, 16 h; hits give low values | activity change, % at 57.5 µM; in the data active = activity change below about -50%; inconclusive = mostly about -30% to -49%
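Secreted IL-1B measured by AlphaLISA bead assay after 16 h compound exposure of THP-1 cells; compounds (final up to 57.5 uM) added 1 h before LPS (250 ng/mL) and ATP (1.25 mM) stimulation; lower signal means less secretion.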
DT40 TDP1 CPT = DT40-hTDP1 cell growth loss with CPT; chicken DT40 Tdp1-/-;hTDP1 cells + 20 nM CPT, ATP luminescence, 48 h; Potency, µM (highest dose often 46.2 µM), most hits filed as inhibitors; 12% of 420,000 active; note: nearly all actives have a fitted effect of over 55% in size
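Chicken DT40 Tdp1-/- cells stably complemented with human TDP1 were seeded at 400 cells/well in medium containing 20 nM camptothecin, exposed to pin-transferred compounds, and grown at 37 °C for at least 48 hr. Viability was read as ATP luminescence.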
TGFb SMAD3 inh = TGF-b pathway inhibition | AID 588855 | Potency, µM (highest dose often 46.1 µM), actives largely listed as inhibitors | HepG2 CAGA-GFP TGF-b/SMAD3 reporter, GFP fluorescence, 18 h; TGF-beta stimulated, 500 pg/mL final | 1.2% of 410,000 active; note: nearly all actives have a fitted effect of over 65% in size
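Using HEPG2 CAGA-GFP reporter cells at 1000 cells/well, we pinned test compounds, stimulated with recombinant TGF-beta (500 pg/mL final) and measured total well GFP after 18 h.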
ASM inhibitor = inhibitors of human secretory acid sphingomyelinase; placental ASM, HMU-PC fluorogenic substrate, 60 min; Potency, µM (highest dose often 57.5 µM), hits mostly inhibitors; 0.006% of 340,000 active; AID 504937
Target sequence (P17405 47-631 limits assumed): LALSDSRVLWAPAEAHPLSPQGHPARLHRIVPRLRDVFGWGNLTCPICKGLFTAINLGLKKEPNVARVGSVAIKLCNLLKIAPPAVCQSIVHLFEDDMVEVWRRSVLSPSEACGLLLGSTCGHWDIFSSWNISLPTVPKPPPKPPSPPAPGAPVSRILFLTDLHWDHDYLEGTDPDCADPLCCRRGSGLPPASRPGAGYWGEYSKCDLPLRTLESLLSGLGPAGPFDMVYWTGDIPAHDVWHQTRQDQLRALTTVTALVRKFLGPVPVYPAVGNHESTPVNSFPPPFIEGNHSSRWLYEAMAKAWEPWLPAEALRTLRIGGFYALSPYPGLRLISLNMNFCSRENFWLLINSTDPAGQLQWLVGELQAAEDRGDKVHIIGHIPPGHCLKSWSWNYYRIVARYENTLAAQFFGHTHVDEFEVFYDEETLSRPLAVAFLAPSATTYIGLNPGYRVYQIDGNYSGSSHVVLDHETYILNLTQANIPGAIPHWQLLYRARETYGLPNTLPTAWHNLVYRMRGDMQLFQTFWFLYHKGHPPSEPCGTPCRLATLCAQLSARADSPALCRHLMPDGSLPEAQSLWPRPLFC
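qHTS format. ASM enzyme prepared from human placenta hydrolyses the fluorogenic substrate HMU-PC0 (9 uM final) over 60 min at 37 °C after a 10 min compound preincubation.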
HepG2 tox = kills HepG2 cells in TGF-b inhibitor counter-screen; HepG2 CAGA-GFP viability, ATP luminescence, 18 h; Potency, µM (doses to about 46.1 µM), usual class: cytotoxic; 0.76% of 410,000 active; AID 588856
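HepG2 CAGA-GFP cells (1000/well, DMEM with 1% FBS) received compound, then TGF-beta at 500 pg/mL final, and were incubated 18 hours at 37 degrees C. Viability was read by CellTiter-Glo luminescence. Media-only wells were set as complete cell-killing and DMSO as no toxicity.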
Each line names hits and unclear results; the compound was inactive in the other large screens. Unless noted, calls come from the whole dose curve; as a rule, active = well fitted curve in the direction sought with a large enough effect; inconclusive = small, poorly fitted or top-dose-only effect, or another doubt; inactive = no such curve, though single readings can be large; an effect the other way counts as inactive or inconclusive.

CC(=O)C1=CCC(c2ccc(Br)cc2)N(S(=O)(=O)c2ccc(C)cc2)C1 (stereo not given)	DT40 TDP1 no CPT inconclusive, IL-1B inflam inh -52, DT40 TDP1 CPT 18µM, TGFb SMAD3 inh inconclusive (no result: ASM inhibitor)
CC(C)C(O)C1CCN(Cc2nc(-c3cccs3)no2)CC1 (stereo not given)	none
O=C(c1cc(COc2ccc(F)cc2Cl)on1)N1CCC(c2ccncc2)CC1	DT40 TDP1 no CPT 6.5µM, IL-1B inflam inh inconclusive, DT40 TDP1 CPT 6.5µM, TGFb SMAD3 inh inconclusive
Cc1ccc(-c2cnc3c(Nc4cccc(OC(F)(F)C(F)F)c4)nccn23)cc1	DT40 TDP1 no CPT 16µM, DT40 TDP1 CPT 23µM (no result: ASM inhibitor)
O=C(N/N=C/c1ccc(O)cc1O)C(=O)N/N=C/c1ccc(O)cc1O	DT40 TDP1 no CPT inconclusive, DT40 TDP1 CPT inconclusive
CC(=O)O[C@@H]1[C@H](OC(=O)CC(C)C)c2c(ccc3ccc(=O)oc23)OC1(C)C	DT40 TDP1 no CPT inconclusive, DT40 TDP1 CPT 26µM
CCC(C(=O)O/N=C(\N)c1ccccc1)c1ccccc1 (stereo not given)	none
Cc1ccc2c(c1)[C@H]1[C@H](CO2)[C@H](c2ccccc2)[C@]2(C)C(=O)N(Cc3ccc(F)cc3)CC(=O)N12	DT40 TDP1 no CPT 21µM, IL-1B inflam inh inconclusive, DT40 TDP1 CPT inconclusive
S=C(Nc1ccccc1)c1nc2ccccc2s1	DT40 TDP1 no CPT inconclusive, DT40 TDP1 CPT inconclusive, TGFb SMAD3 inh inconclusive
Clc1ccc2ncnc(NCc3ccc4c(c3)OCO4)c2c1	DT40 TDP1 no CPT 2.5µM, DT40 TDP1 CPT 3.2µM (no result: IL-1B inflam inh, TGFb SMAD3 inh, ASM inhibitor, HepG2 tox)
Nc1ccc2c(c1)C(=O)c1ccccc1-2	none
COc1cc(/C=C(/C#N)C(=O)Nc2cc(C(F)(F)F)ccc2Cl)ccc1OCC(=O)Nc1cccc(C(F)(F)F)c1	DT40 TDP1 no CPT 23.1µM, DT40 TDP1 CPT 18.4µM
Cn1cc(S(=O)(=O)NCc2ccc(F)cc2)c(=O)n(C)c1=O	none
CC(C)(C)OC(=O)N1CCC(c2c(C(=O)Nc3ccc4c(c3)OCCO4)cnn2-c2ccc(Cl)cc2)CC1	DT40 TDP1 no CPT inconclusive, DT40 TDP1 CPT inconclusive, TGFb SMAD3 inh inconclusive (no result: IL-1B inflam inh, ASM inhibitor)
COc1ccccc1C(=O)NC(=O)Nc1nc(-c2ccccc2)cc(C(F)(F)F)n1	DT40 TDP1 no CPT inconclusive, DT40 TDP1 CPT 14.6µM
CC(=O)c1cccc(NC(=O)CSc2ncc(C(=O)Nc3ccccc3)c(=O)n2C)c1	DT40 TDP1 no CPT 7.31µM, DT40 TDP1 CPT 7.31µM
N#C/C(=C\c1cc([N+](=O)[O-])c(N2CCOCC2)cc1N1CCOCC1)c1nc2ccccc2[nH]1	DT40 TDP1 no CPT 23µM, IL-1B inflam inh inconclusive, DT40 TDP1 CPT inconclusive, ASM inhibitor inconclusive
CC1CCN(S(=O)(=O)c2ccc3c(c2)N(CC(=O)NC(C)c2ccccc2)C(=O)CO3)CC1 (stereo not given)	none (no result: DT40 TDP1 no CPT, IL-1B inflam inh, DT40 TDP1 CPT, ASM inhibitor)
COc1ccc2nc(-c3cccc(N)c3)[nH]c2c1	DT40 TDP1 no CPT 23µM, DT40 TDP1 CPT inconclusive
CCCNC(=O)NCCc1ccncc1	none
CCOc1ccc2nc(NC(=O)CN3CCC(n4nnc5cc(C(F)(F)F)ccc54)CC3)sc2c1	DT40 TDP1 no CPT 23µM, DT40 TDP1 CPT 15µM
NNc1ncnc2sc3c(c12)CCC3	DT40 TDP1 no CPT 18.4µM, DT40 TDP1 CPT 8.2µM, TGFb SMAD3 inh inconclusive
COc1ccc(OC)c(S(=O)(=O)N/N=C\c2c[nH]c3ccccc23)c1	DT40 TDP1 no CPT 9.2µM, DT40 TDP1 CPT 18µM
O=C(CCn1cnnn1)Nc1cc(C(F)(F)F)cc(C(F)(F)F)c1	none (no result: DT40 TDP1 no CPT, IL-1B inflam inh, DT40 TDP1 CPT, ASM inhibitor)

From PubChem BioAssay
